DT40 TDP1 no CPT: qHTS for Inhibitors of human tyrosyl-DNA phosphodiesterase 1 (TDP1): qHTS in cells in absence of CPT; DT40 Tdp1-/- hTDP1 cells, no CPT, ATP luminescence, 48 h; Potency, µM (titrated, usually from 46.2 µM), for inactives: at the top dose activity change, negative = growth inhibition, actives largely listed as inhibitors; 15% of 420,000 active; AID 686978, 2013; also: potency is read from the fitted curve at half-maximal effect; nearly all actives have a fitted effect of over 55% in size
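Growth of hTDP1-complemented DT40 Tdp1-knockout cells is measured by ATP luminescence after at least 48 hr compound exposure at 37 °C, with DMSO substituting for the 20 nM CPT used in the parallel screen.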
HT1080-NT tox: kills 2HG-producing HT-1080-NT fibrosarcoma cells; AID 686970; HT-1080-NT fibrosarcoma viability, CellTiter-Glo ATP luminescence, 48 h; 1.6% of 360,000 active; Potency, µM (doses to about 46.1 µM), for the others: at the highest dose activity, negative = less viability, actives largely listed as cytotoxic;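 also: NT is the 2HG producing partner of a matched IDH1 knockdown line; potency is read from the fitted curve at half-maximal effect; 0% = DMSO-treated cells and -100% = media-only wells without cells; nearly all actives have a fitted effect of over 55% in size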
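HT-1080-NT; 750 cells/well; 5% FBS RPMI; 48 h compound, 37 degrees C; CellTiter-Glo luminescence; curve fitting and curve-class assignment.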
DT40 TDP1 CPT: DT40-hTDP1 cell growth loss with CPT | chicken DT40 Tdp1-/-;hTDP1 cells + 20 nM CPT, ATP luminescence, 48 h | Potency, µM (highest dose often 46.2 µM), without a hit: at the top dose activity change, negative = growth inhibition, actives largely listed as inhibitors | 12% of 420,000 active; also: potency is read from the fitted curve at half-maximal effect; nearly all actives have a fitted effect of over 55% in size
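Cell growth measured by CellTiter-Glo luminescence after a minimum 48 h, 37 C compound exposure with 20 nM CPT in Tdp1-knockout DT40 cells stably expressing hTDP1, seeded 400/well; qHTS titration format.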
ALOX12 inh: blocks human arachidonate 12S-lipoxygenase | purified 12hLO, xylenol orange hydroperoxide absorbance | Potency, µM (titrated, usually from 108 µM), for the others: at the top dose activity change, negative = inhibition, usual class: inhibitors | 1.1% of 580,000 active | AID 1671190; also: potency is read from the fitted curve at half-maximal effect
Target sequence (P18054 whole entry, looked up): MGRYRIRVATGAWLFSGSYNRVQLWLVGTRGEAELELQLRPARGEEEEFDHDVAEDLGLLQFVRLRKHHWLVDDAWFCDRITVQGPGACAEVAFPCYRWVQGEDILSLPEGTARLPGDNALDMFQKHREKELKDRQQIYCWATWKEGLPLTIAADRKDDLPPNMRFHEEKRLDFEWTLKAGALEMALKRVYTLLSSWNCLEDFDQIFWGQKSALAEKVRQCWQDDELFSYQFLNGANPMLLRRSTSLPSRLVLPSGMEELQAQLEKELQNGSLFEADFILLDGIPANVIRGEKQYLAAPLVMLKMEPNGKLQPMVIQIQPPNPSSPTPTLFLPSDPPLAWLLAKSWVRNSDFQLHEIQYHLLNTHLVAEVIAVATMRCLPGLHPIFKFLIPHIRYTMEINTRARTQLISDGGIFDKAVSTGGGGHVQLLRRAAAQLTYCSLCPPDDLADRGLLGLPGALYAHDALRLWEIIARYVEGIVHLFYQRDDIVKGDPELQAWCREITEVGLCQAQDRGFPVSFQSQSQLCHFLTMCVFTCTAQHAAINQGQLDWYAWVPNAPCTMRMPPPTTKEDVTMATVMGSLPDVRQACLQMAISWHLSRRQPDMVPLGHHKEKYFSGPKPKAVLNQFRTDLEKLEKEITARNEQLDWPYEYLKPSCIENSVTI
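Hydroperoxide product was detected by ferrous iron/xylenol orange as the 573 to 405 nm absorbance ratio. Arachidonic acid at 40 uM (final) was turned over for 30 min at room temperature by 150 nM human 12hLO, pH 7.0 Hepes buffer, after 15 min compound preincubation.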
HT1080 IDH1KD tx: toxicity to HT-1080 IDH1 knockdown cells (counter line) | HT-1080 IDH1 knockdown viability, ATP luminescence, 48 h | 2% of 360,000 active | Potency, µM (doses to about 46.1 µM), for the others: top-dose activity, negative = toxicity, actives largely listed as cytotoxic;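 also: potency is read from the fitted curve at half-maximal effect; 0% = DMSO wells and -100% = cell-free medium wells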
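Assay cells: HT-1080 with IDH1 knockdown, 750 per well, RPMI/5% FBS. Exposure: 48 h at 37 °C following 2 h pre-incubation. Read: CellTiter-Glo luminescence; fitted concentration-response, curve class assigned.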
IL-1B inflam inh: inflammasome signaling inhibition, IL-1 beta readout | activity change, % at 57.5 µM | 4.7% of 360,000 active | AID 743279 | THP-1 LPS/ATP IL-1B secretion, AlphaLISA, 16 h; active compounds read low; in the data active = activity change below about -50%; inconclusive = mostly about -30% to -49%
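THP-1 cells pretreated 1 hr with compounds (up to 57.5 uM final), then stimulated with LPS (250 ng/mL final) plus ATP (1.25 mM final); secreted IL-1B measured by AlphaLISA after 16 hr, decreased signal indicating inhibition.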
The depositor's hits bear a star; ? = inconclusive; / = no result given; [ ] = remark or other dose. The sample as a whole holds a higher share of hits than the screen did. Unless noted, calls follow the shape of the dose curve; as a rule, active = well fitted curve in the direction sought with a large enough effect; inconclusive = small, poorly fitted or top-dose-only effect, or another doubt; inactive = no such curve, though single readings can be large; an effect the other way counts as inactive or inconclusive. Unless noted, % is scaled to controls: 0 for no effect and ±100 for the full control effect.

SMILES | DT40 TDP1 no CPT | HT1080-NT tox | DT40 TDP1 CPT | ALOX12 inh | HT1080 IDH1KD tx | IL-1B inflam inh
COC(C(=O)Nc1ccc(S(=O)(=O)N2CCCCC2)cc1)c1ccccc1 (configuration not stated) | -21.6% | -16.0% | ? | -2.7% | -7.1% | -10.7
CN1C(=O)C2(CCN(C(=O)COc3ccc(Cl)cc3)C2)c2ccccc21 (configuration not stated) | / | / | / | 18.4% | / | /
O=C(CCCn1ccnc1)N1CCC2(CCCN(C3CCCC3)C2=O)C1 (configuration not stated) | / | / | / | 90.0% | / | /
CCOC(=O)C(Cc1ccc(NC(=O)/C(=C\c2ccccc2)NC(=O)c2ccccc2)cc1)N1C(=O)c2ccccc2C1=O (configuration not stated) | 8.2µM* | 0.6% | 10.3µM* | -21.3% | 5.4% | 23.6
O=C(CCc1ccccc1)Nc1ccccc1F | -11.7% | -5.5% | 3.2% | 120.2% | -6.0% | -20.8
O=C(COC(=O)c1ccc(NS(=O)(=O)c2cccs2)cc1O)Nc1nc2ccccc2s1 | -1.7% | 0.0% | 5.1% | -20.1% | -0.1% | 0.0
Cc1cc(C)c(S(=O)(=O)N2CCN(C(=O)c3cc(=O)[nH]c4ccccc34)CC2)c(C)c1 | 16.4µM* | -5.4%[9.24 µM] | 14.6µM* | -2.8% | -4.2% | -12.9
CCNC(=O)c1ccccc1-c1nc(-c2ccccc2OC)no1 | ? | 2.3% | -22.8% | 0.0% | -0.3% | 0.0
O=c1[nH]c2ccc(-c3csc(NC4CCCC4)n3)cc2o1 | / | / | / | 6.31µM* | / | /
Cc1ccc(-n2nc3c(=O)n(CCCC(=O)NCc4ccc(Cl)cc4)nc(C)c3c2C)cc1 | 13µM* | -0.1% | 23.1µM* | -1.6% | -1.3% | -1.9
COc1ccccc1NC(=O)Cn1c(=O)c2c(ncn2CC(C)C)n(CC(C)C)c1=O | / | / | / | -3.2% | / | /
COC(=O)N1CCC2(CCCN(Cc3ccc(C#N)cc3)C2)CC1 | ? | / | -9.3% | 3.6%[57.4 µM] | / | /
CC(=O)C1=C(C)N(c2ccccc2)C(=O)C1(NS(=O)(=O)c1ccc(N)cc1)C(F)(F)F (configuration not stated) | -5.4% | -2.5% | 13.5% | -3.0% | 0.6% | 17.5
O=C(c1cn(Cc2ccccc2)nc1-c1ccc(Cl)cc1)N1CCN(CCO)CC1 | / | / | / | 0.2% | / | /
Cc1ccc(CNC(=O)CSc2nnc(CNC(=O)c3ccccc3)o2)cc1 | 0.9% | -0.3% | -1.5% | 6.3% | 0.2% | -73.2*
CCOC(=O)Cc1nnc(NC(=O)Nc2ccc(Cl)cc2)s1 | / | / | / | -1.2% | / | /
COc1ccc(-c2sc3cc(OC)c(OC)cc3c2C#CCO)cc1 | ? | -28.4% | 18.4µM* | -90.4% | ? | -22.6
CCn1ncc(Br)c1C(=O)Nc1ccn(C23CC4CC(CC(C4)C2)C3)n1 | 13µM* | -15.8% | 20.6µM* | -10.4% | -19.7% | 39.4
COc1ccccc1NC(=O)Nc1ccccc1Br | ? | 11.9% | 18.4µM* | -22.2% | 14.4% | -14.3
COc1ccc(CNc2ccnc(-c3ccoc3)n2)c(OC)c1 | -15.7% | / | -27.6% | ? | / | /
O=C(Nc1cccnc1)C1CCCN(c2ncnc3c2nc2n3CCCCC2)C1 (configuration not stated) | ? | -2.7% | -29.7% | 6.1% | -8.6% | 26.1
COc1ccc(C(C(=O)NC2CCCCC2)N(C(=O)CCl)c2ccc(Cl)cc2)cc1 (configuration not stated) | -104.5% | 2.31µM* | 1.03µM* | / | 1.46µM* | -96.2*
CC(=O)c1ccc(N2CCN(c3ccc(C(F)(F)F)cn3)CC2)cc1 | ? | -1.8% | -19.2% | -1.5% | -1.2% | -3.8
N#Cc1ccc(CN2CCC3(CC2)CCN(S(=O)(=O)c2ccccc2)CC3)cc1 | 16.4µM* | / | ? | 3.3%[57.4 µM] | / | /
CC(C)Oc1ccc(CNC(=O)C2CCN(c3nc4ccccc4nc3C(F)(F)F)CC2)cc1 | 5.8µM* | / | 4.11µM* | -9.6% | / | /
SMILES | DT40 TDP1 no CPT | HT1080-NT tox | DT40 TDP1 CPT | ALOX12 inh | HT1080 IDH1KD tx | IL-1B inflam inh
N/C(Cc1ccc(Cl)cc1)=N\OC(=O)c1ccccc1 | ? | ? | ? | 13.3% | ? | -19.8
CCOc1cc(C(=S)N2CCCCC2)ccc1OS(=O)(=O)c1ccc(Br)cc1 | 18.4µM* | -20.6% | 20.6µM* | -19.9% | -0.7% | -15.5
COCCNC(=S)N1CCC2CC1c1cc(-c3ccc4c(c3)OCO4)ccc12 (configuration not stated) | ? | ? | 16.4µM* | 28.2µM* | ? | 68.2
CC(C)C[C@@H](CN1CCC[C@H]1CN1C(=O)C(=O)NC[C@@H]1Cc1ccc(O)cc1)N1C[C@H](Cc2ccccc2)N(CC2CCCCCC2)C(=O)C1=O | ? | ? | ? | ? | ? | -90.6*
Cc1c(C(=O)C(=O)N2c3ccc(F)cc3CCC2C)c2ccccc2n1C (configuration not stated) | 2.59µM* | 3.26µM* | 2.59µM* | -7.1% | 2.31µM* | 27.2
CCn1c(CNC(=O)c2ccc(Cl)cc2)nnc1SCC(=O)N1CCOCC1 | 4.7% | 5.4% | 3.9% | 16.1% | 10.5% | 0.0
CC(=O)Nc1ccc(S(=O)(=O)Oc2cccc(N3C(=O)C4CC=CCC4C3=O)c2)cc1 (configuration not stated) | 20.6µM* | 4.1% | ? | -26.4% | -0.6% | 50.5
C[C@@H](NC(=O)c1cccnc1)c1onc(-c2ccc(Cl)cc2)c1C(=O)O | / | / | / | 3.9%[176 µM] | / | /
Cc1ccc(CN(CCc2ccccc2)C(=O)c2cccc(C#N)c2)s1 | / | / | / | 0.2% | / | /
S=C(NCc1ccccn1)Nc1ccc(Cl)c(Cl)c1 | ? | -4.0% | 16.4µM* | ? | -12.2% | -63.3*
O=C(Nc1nc2n(n1)C(c1ccccc1)C=C(c1ccccc1)N2)c1ccccc1 (configuration not stated) | 18.4µM* | / | 16.4µM* | -24.6% | / | /
O=C(C[C@@H]1CC[C@H](NC(=O)c2ccc3c(c2)OCO3)[C@@H](CO)O1)NCc1ccc(F)cc1 | 11.6µM* | 1.9% | ? | ? | 9.2% | -12.4
CC(C)CCN1C(Nc2ccccc2)=NC[C@@H]1CC(C)C | ? | -5.0% | 14.6µM* | 0.8% | 5.4% | -7.4
Cc1ccc(Cn2c(=N)n(CC(O)c3ccco3)c3ccccc32)cc1 (configuration not stated) | 16.4µM* | ? | -83.8% | 0.0% | ? | -74.4*
O=C(N/N=C/c1ccc(Cl)c(Cl)c1)c1cccs1 | / | / | / | -6.1% | / | /
S=c1cnc2ccccc2[nH]1 | ? | 7.2% | ? | ? | 19.1% | 3.7
COc1ccc(S(=O)(=O)N2CCCCC2)cc1NC(=O)c1nn(C(C)C)c(=O)c2ccccc12 | / | / | / | 6.2% | / | /
Cc1cccc(-c2nc(CCNC(=O)Cc3ccccc3)cs2)c1 | 20.6µM* | / | ? | -22.4% | / | /
COc1ccc(Cl)cc1NC(=O)Cn1c(=O)n(Cc2ccc(F)cc2)c(=O)c2cccnc21 | 9.2µM* | / | ? | -16.1% | / | /
COc1cc(C)nc(N2CCCC(C(=O)Nc3ccccc3Br)C2)n1 (configuration not stated) | 14.7% | 0.2% | -3.6% | -3.4% | 5.8% | 51.4
